The target in experiment [1] is ATPase family AAA domain-containing protein 5 (Homo sapiens) (UniProt Q96QE3). Nature of the experiment: HTS assay for small molecules that inhibit ELG1-dependent DNA repair in human embryonic kidney (HEK293T) cells expressing luciferase-tagged ELG1: Hit Confirmation (AID 624248). Note: potency is the fitted concentration of half-maximal effect; nearly all actives have a fitted effect of over 55% in size. The gist of the method:
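HEK293T cells expressing luciferase-tagged ELG1 treated with 5-fluorouridine plus compound for 16 h at 37 C; luciferase activity then measured with ONE-Glo after 30 min at room temperature.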

Experiment [2] shares this target. Briefly: qHTS screen for small molecules that inhibit ELG1-dependent DNA repair in human embryonic kidney (HEK293T) cells expressing luciferase-tagged ELG1: Hit Confirmation using MMS Stimulated ELG1 (AID 624249). Note: nearly all actives have a fitted effect of over 60% in size. Note: potency is the fitted concentration of half-maximal effect. The gist of the method: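 Luminescence read-out (Amplight) of an ELG1-luc reporter in HEK293T cells after 16 h of compound exposure under MMS stimulation at 10 µM final. Inhibition appears as reduced luciferase activity.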

The nature of experiment [3]: qHTS screen for small molecules that inhibit ELG1-dependent DNA repair: Hit Confirmation with MMS Viability (AID 624251). Note: potency is the fitted concentration of half-maximal effect.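 Note: viability read 16 h after compound addition; nearly all actives have a fitted effect of over 60% in size.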 The gist of the method: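 CellTiter-Glo viability of ELG1-luc HEK293T cells after 16 h with compound plus 10 µM MMS.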
In general terms: Quantitative high-throughput screening tests each substance at several concentrations.

Experiment [4] deals with Luciferin 4-monooxygenase (Photinus pyralis) (UniProt P08659). Nature of the experiment: Biochemical firefly luciferase enzyme assay for NPC (AID 624030).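 Note: purified P. pyralis luciferase at 10 nM with luciferin and ATP substrate; series mostly up to about 59 µM; nearly all actives have a fitted effect of over 70% in size.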 The gist of the method:
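Purified P. pyralis luciferase at 10 nM in 50 mM Tris Acetate (final), luminescence read within 5 minutes of enzyme addition to compounds. Activity normalised to PTC124 versus DMSO; concentration-response curves classed by r2, magnitude and activity.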

The target of experiment [5] is Tumor susceptibility gene 101 protein (Homo sapiens) (UniProt Q99816). Nature of the experiment: qHTS Assay for Iinhibitors of HIV-1 Budding by Blocking the Interaction of PTAP/TSG101: Hit Validation (AID 651600). Note: nearly all actives have a fitted effect of over 70% in size. Note: potency is the fitted concentration of half-maximal effect. The gist of the method: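 Tsg101 binding domain 10 uM + FITC-PTAP peptide 50 nM (final), 10 mM HEPES pH 7.5/0.15 M NaCl/0.01% Tween 20/3 mM EDTA/0.1 mM TCEP; 20 min RT; FP read, FITC filters.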

Molecules are shown by their SMILES. Records with an inconclusive call do not appear. The list shows a part of the results. Entries that show only a call come without a potency. The source made the active and inactive calls. Calls come from the whole dose curve; as a rule, active = well fitted curve in the direction sought with a large enough effect; inconclusive = small, poorly fitted or top-dose-only effect, or another doubt; inactive = no such curve, though single readings can be large; an effect the other way counts as inactive or inconclusive.

ATPase family AAA domain-containing protein 5 (Homo sapiens), sequence (Q96QE3 whole entry, looked up, the tested form may be a part): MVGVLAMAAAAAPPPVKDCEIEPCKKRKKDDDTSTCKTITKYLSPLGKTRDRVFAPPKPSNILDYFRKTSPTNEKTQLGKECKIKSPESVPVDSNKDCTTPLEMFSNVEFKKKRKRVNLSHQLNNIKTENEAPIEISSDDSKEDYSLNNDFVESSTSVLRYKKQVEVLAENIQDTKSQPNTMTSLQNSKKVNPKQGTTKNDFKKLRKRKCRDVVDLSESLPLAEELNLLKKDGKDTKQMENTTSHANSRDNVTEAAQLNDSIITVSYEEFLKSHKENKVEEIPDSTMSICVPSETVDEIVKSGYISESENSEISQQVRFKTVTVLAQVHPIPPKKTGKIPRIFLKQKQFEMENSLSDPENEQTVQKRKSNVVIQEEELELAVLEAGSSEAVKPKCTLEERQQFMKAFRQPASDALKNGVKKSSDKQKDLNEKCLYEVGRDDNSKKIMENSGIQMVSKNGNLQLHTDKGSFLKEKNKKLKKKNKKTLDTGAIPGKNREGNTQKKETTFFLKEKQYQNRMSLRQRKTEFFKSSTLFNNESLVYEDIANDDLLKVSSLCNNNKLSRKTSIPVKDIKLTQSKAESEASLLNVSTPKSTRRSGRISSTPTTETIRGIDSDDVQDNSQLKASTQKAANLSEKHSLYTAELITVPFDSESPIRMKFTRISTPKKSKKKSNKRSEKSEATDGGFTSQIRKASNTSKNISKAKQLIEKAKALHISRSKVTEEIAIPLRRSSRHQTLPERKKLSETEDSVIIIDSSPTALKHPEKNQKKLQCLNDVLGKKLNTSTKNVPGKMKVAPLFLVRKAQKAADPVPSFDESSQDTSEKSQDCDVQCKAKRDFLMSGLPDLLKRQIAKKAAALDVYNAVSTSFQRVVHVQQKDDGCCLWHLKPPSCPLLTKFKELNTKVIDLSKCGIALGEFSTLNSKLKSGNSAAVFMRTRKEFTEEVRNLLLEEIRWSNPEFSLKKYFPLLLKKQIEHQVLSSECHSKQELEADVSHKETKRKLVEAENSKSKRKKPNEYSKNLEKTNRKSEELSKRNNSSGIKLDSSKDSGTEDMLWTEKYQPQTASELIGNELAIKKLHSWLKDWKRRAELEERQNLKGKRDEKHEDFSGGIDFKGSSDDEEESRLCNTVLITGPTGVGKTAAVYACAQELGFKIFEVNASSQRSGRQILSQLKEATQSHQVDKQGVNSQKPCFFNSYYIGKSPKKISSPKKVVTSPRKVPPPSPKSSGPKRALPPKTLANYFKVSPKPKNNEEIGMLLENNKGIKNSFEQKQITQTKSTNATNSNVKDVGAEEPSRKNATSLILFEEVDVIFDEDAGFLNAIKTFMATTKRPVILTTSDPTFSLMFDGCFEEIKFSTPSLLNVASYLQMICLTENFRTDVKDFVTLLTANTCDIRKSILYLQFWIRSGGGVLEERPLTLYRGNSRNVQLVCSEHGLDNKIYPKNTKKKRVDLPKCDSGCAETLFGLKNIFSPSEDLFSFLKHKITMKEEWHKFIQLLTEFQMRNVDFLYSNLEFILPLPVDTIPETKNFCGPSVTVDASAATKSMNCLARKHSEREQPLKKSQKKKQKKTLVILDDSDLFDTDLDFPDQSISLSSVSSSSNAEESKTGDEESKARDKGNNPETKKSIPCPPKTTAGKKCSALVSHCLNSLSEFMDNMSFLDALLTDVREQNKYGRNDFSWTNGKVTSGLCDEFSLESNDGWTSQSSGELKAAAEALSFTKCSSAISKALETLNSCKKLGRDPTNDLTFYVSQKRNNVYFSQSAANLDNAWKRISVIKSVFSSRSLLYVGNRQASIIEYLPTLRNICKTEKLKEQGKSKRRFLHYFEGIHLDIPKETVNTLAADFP
Tumor susceptibility gene 101 protein (Homo sapiens), sequence (Q99816 whole entry, looked up, the tested form may be a part): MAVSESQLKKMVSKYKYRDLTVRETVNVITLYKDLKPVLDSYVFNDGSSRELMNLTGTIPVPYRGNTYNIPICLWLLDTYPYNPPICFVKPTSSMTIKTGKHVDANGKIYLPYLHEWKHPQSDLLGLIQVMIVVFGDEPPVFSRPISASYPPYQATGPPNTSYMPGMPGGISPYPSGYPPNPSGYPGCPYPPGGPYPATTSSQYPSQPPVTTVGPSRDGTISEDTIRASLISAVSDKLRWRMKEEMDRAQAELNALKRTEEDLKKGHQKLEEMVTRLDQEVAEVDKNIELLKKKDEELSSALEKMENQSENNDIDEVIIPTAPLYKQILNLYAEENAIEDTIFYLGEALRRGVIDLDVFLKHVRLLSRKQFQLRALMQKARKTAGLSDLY
Luciferin 4-monooxygenase (Photinus pyralis), sequence (P08659 whole entry, looked up): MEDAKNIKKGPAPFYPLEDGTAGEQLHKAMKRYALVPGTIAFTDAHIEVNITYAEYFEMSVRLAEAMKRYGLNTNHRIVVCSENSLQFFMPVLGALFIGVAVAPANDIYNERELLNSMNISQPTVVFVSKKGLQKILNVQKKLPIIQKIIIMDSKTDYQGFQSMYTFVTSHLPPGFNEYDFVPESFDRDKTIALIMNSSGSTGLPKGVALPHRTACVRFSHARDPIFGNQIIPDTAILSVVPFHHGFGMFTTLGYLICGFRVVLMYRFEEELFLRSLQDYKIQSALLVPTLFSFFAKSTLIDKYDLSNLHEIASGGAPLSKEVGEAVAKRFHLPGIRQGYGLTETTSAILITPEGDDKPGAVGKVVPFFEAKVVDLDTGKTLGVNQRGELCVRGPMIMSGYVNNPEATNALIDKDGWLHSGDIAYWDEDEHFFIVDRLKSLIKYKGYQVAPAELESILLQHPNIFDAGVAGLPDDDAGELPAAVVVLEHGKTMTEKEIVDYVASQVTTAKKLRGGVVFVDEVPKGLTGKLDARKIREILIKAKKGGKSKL

In the case of `Cc1cc2oc(=O)cc(CN3CCN(S(=O)(=O)c4cccs4)CC3)c2cc1C(C)C`, the Potency in experiment [1] was 3.53 µM (active); in experiment [2] it was 8.88 µM (active); in experiment [3], 22.3 µM (active).

Regarding `CCc1ccc(N(CC)c2ncnc3nc[nH]c23)cc1`, the Potency is 4.99 µM (active) in experiment [1] and 17.7 µM (active) in experiment [2]. The Potency result in experiment [3] was “inactive”.

In the case of `CCOC(=O)c1cccc(NC(=O)C2CCN(c3ncnc4c3nc3n4CCCCC3)CC2)c1`, the Potency in experiment [1] is 3.97 µM (active). Also, in experiment [3], the Potency result was “inactive”.

`Clc1ccc2nc(-c3ccccc3)nc(C(Cl)Cl)c2c1`: the Potency is 3.53 µM (active) in experiment [1], 2.23 µM (active) in experiment [2] and 3.97 µM (active) in experiment [3].

As to `O=C1C=C(CO)OCC1=O`, in experiment [4], the Potency entry was “inactive”.

Consider `CCOC(=O)[C@H](CCc1ccccc1)NC(C)C(=O)N1CC2(CC1C(=O)O)SCCS2` (stereo partly specified), for which the Potency result in experiment [4] is “inactive”.

As to `CS(=O)(=O)c1ccc2nc(NC(=O)C3CCCCC3)sc2c1`, the Potency in experiment [1] is 6.28 µM (active). Further, the Potency result in experiment [2] and in experiment [3] was “inactive” each time.

With `CC(CSC(=O)c1ccccc1)C(=O)N1CC(Sc2ccccc2)CC1C(=O)O` (stereo unspecified), the Potency entry in experiment [4] is “inactive”.

Consider `COc1ccc(OC)c(S(=O)(=O)Nc2cc3c(cc2C)n(C)c(=O)c(=O)n3C)c1`, for which the Potency entry in experiment [5] is “inactive”.

With `Clc1ccc(C2=CC(c3ccco3)n3ncnc3N2)cc1` (stereo unspecified), the Potency entry in experiment [5] was “inactive”.

In the case of `CCCN1CCN(S(=O)(=O)c2cn(C)nc2C)CC1`, in experiment [5], the Potency result is “inactive”.

For the compound `CC(C)c1cc(=O)oc2c3c4c(cc12)CCCN4CCC3`, in experiment [5], the Potency was 5.17 µM (active).

As to `CN1CCc2c(sc3c2C(=O)NC(c2ccccn2)N3)C1` (stereo unspecified), the Potency in experiment [5] is 18.3 µM (active).

Take `CC1=CC(=C(C#N)c2nc3ccccc3s2)C=C(C)N1c1ccc(F)cc1`: the Potency in experiment [5] is 18.3 µM (active).

For `CCOc1ccc(NC(=O)N(C2CCCCC2)C(C)c2ccncc2)cc1` (stereo unspecified), the Potency result in experiment [5] is “inactive”.

Turning to `O=C1Nc2ccc(Cl)cc2C12Nc1ccccc1-c1nnc(SCc3ccccc3F)nc1O2` (stereo unspecified), the Potency result in experiment [5] was “inactive”.

`O=C(NCc1cccc(F)c1)c1cccc2c1C(=O)c1ccc(N3CCC(Cc4ccccc4)CC3)cc1S2(=O)=O`: the Potency in experiment [5] is 10.3 µM (active).

As for `CCn1c(/C=C/c2cc[n+](C)cc2)nc2ccccc21`, the Potency entry in experiment [5] is “inactive”.

In the case of `O=S(=O)(Nc1cccc(-c2ccc(N3CCCCCC3)nn2)c1)c1cccc(F)c1`, in experiment [5], the Potency entry is “inactive”.

As to `CC1(C)CC(=O)C2=C(C1)OC(N)=C(C#N)[C@@H]2c1ccccc1[N+](=O)[O-]`, the Potency entry in experiment [5] was “inactive”.

Turning to `O=C1CCCC2=C1Sc1ccc(Cl)cc1N2`, the Potency entry in experiment [5] was “inactive”.

For the compound `Nc1c(C(=O)c2cccs2)sc2nsc(SCCN3CCCCC3)c12`, the Potency in experiment [5] was 14.6 µM (active).

Take `COc1ccc(C(=O)c2sc3nc(C)cc(-c4cccs4)c3c2N)cc1OC`: in experiment [5], the Potency result was “inactive”.

For `CCOC(=O)N1CCN(c2nc3ccccc3nc2C(C#N)S(=O)(=O)c2ccc(C)cc2)CC1` (stereo unspecified), the Potency entry in experiment [5] was “inactive”.

For `COC(=O)c1c(NC(=O)CC2Nc3cc(C)c(C)cc3NC2=O)sc(C)c1C` (stereo unspecified), in experiment [5], the Potency result was “inactive”.

Take `CC(C)(C)c1ccc(C2C3=C(CCCC3=O)NC3=C2C(=O)c2ccccc23)cc1` (stereo unspecified): in experiment [5], the Potency result is “inactive”.

In the case of `O=C1/C(=N\S(=O)(=O)c2cccs2)C([n+]2cccc(Cc3ccccc3)c2)=C([O-])c2ccccc21`, the Potency in experiment [5] is 16.3 µM (active).

Turning to `O=[n+]1c2c(n([O-])c3cc(F)c(N4CCCC4)cc31)CCC2`, the Potency in experiment [5] was 13 µM (active).

As to `O=C1C=CC(=O)c2c(O)c(CO)c(CO)c(O)c21`, in experiment [5], the Potency result is “inactive”.

Consider `CNc1c2cccc(C)c2nc2c(C(=O)NCCN(C)C)cccc12`, for which the Potency in experiment [5] was 16.3 µM (active).

With `Cc1ccc(N2C(=O)C3C(C(=O)c4ccccc4)=NN(c4ccccc4)C3C2=O)cc1` (stereo unspecified), the Potency entry in experiment [5] is “inactive”.

In the case of `CCOc1ccc(NC(=O)c2ccc3c(c2)CCN3S(C)(=O)=O)cc1`, in experiment [5], the Potency result was “inactive”.

As to `COCCN(CCOC)Cc1c(O)ccc2c1O/C(=C\c1ccco1)C2=O`, the Potency in experiment [5] is 13 µM (active).

With `CSc1c(C#N)c(N)nc2sc(C(=O)c3ccc(Cl)c(Cl)c3)c(N)c12`, the Potency result in experiment [5] was “inactive”.

In the case of `CCN(CC)c1ccc2cc(-c3nc(-c4ccc(OC)cc4)cs3)c(=O)oc2c1`, in experiment [5], the Potency result was “inactive”.

As to `COc1ccc(/C=c2\s/c(=C/C(=O)c3ccc(C)cc3)[nH]c2=O)c(OC)c1`, the Potency result in experiment [5] is “inactive”.

Regarding `Cc1cccc(NC(=S)NCCC(c2ccccc2)c2ccccc2)c1`, in experiment [5], the Potency entry is “inactive”.

With `COc1cc(-c2cc(-c3ccc(N)cc3)[nH]c(=O)c2C#N)cc(OC)c1OC`, the Potency result in experiment [5] is “inactive”.

In the case of `COc1ccc(C2C(C(=O)c3cccs3)=C(O)C(=O)N2c2nnc(C)s2)cc1OC` (stereo unspecified), in experiment [5], the Potency is 6.51 µM (active).

For `O=c1oc2c3c4c(cc2c2c1CCC2)OCCN4CCC3`, in experiment [5], the Potency entry is “inactive”.

Take `CCOC(=O)Cn1c(=O)c(-c2cc(Br)ccc2N)nc2ccccc21`: the Potency entry in experiment [5] was “inactive”.

On to `CCC(=O)Oc1ccc2c(c1)O/C(=C\c1ccco1)C2=O`, for which, in experiment [5], the Potency was 16.3 µM (active).

On to `CS(=O)(=O)Nc1nc2n(n1)C(c1ccccc1)C=C(c1ccc(Br)cc1)N2` (stereo unspecified), for which the Potency in experiment [5] is 32.6 µM (active).

Take `C(=N\NC1=Nc2cccc3cccc1c23)/c1ccccc1`: the Potency entry in experiment [5] was “inactive”.

With `COc1ccc(-c2cc(C(F)(F)F)c3c(N)c(C(=O)NCCSC)sc3n2)cc1`, the Potency result in experiment [5] was “inactive”.

In the case of `Cc1ccc(NC(=S)Nc2ccc3nc(-c4ccccn4)c(-c4ccccn4)nc3c2)cc1C`, the Potency result in experiment [5] is “inactive”.

With `Cn1c(=O)c2[nH]c(COc3ccccc3)nc2n(C)c1=O`, in experiment [5], the Potency entry is “inactive”.

Source of the values: PubChem BioAssay (NCATS).
